# Measured values published in PubChem BioAssay (NCATS).
# A number with no mark means an inactive call. Records with an inconclusive call do not appear. The source made the active and inactive calls. Calls come from the whole dose curve; as a rule, active = well fitted curve in the direction sought with a large enough effect; inconclusive = small, poorly fitted or top-dose-only effect, or another doubt; inactive = no such curve, though single readings can be large; an effect the other way counts as inactive or inconclusive.
# Target: Guanine nucleotide-binding protein G(i) subunit alpha-1 (Homo sapiens) (UniProt P63096)
# Test: qHTS Assay for Inhibitors of RGS12 GoLoco Motif Activity (Green Fluorophore) (AID 879);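 note: 0% = labeled peptide with Gαi1 and full inhibition = labeled peptide alone without protein; negative values mean loss of peptide binding seen as reduced polarization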
# Conditions: Galphai1/FITC-RGS12 GoLoco peptide, fluorescence polarization; series mostly up to 57.1 µM; activity, negative = inhibition: at the top concentration
# How it was run: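 Fluorescence polarization assay: 50 nM Gαi1 with 10 nM FITC-labeled RGS12 GoLoco peptide in 10 mM Tris pH 7.5, 150 mM NaCl, 0.1 mM GDP, 0.05% NP40, 10 min at room temperature with compound.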
# Chain of Guanine nucleotide-binding protein G(i) subunit alpha-1 (Homo sapiens) (P63096 whole entry, looked up): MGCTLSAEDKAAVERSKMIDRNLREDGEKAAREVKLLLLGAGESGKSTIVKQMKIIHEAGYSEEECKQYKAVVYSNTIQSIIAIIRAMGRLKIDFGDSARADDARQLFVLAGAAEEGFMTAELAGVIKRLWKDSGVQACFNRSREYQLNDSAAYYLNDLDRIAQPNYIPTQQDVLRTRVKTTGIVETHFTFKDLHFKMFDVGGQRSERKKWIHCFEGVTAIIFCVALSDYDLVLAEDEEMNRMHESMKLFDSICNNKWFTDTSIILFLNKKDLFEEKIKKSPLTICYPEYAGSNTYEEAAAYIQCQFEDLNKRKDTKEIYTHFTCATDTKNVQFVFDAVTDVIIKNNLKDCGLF
row,Compound,"activity, negative = inhibition"
1,CC(C)C(=O)c1c(C(C)C)nn2ccccc12,-2.71%
2,CN(C)CCCN1c2ccccc2CCc2ccccc21,6.37%
3,CC(=O)OCC(=O)[C@@]1(O)CC[C@H]2[C@@H]3CCC4=CC(=O)CC[C@]4(C)[C@H]3C(=O)C[C@@]21C,7.27%
4,C[C@]12CC[C@@H]3c4ccc(O)cc4CC[C@H]3[C@@H]1CCC2=O,-5.93%
5,OCc1cc(C(O)CNCCCCCCOCCCCc2ccccc2)ccc1O (stereo unspecified),-9.52%

# Target: Cytochrome P450 2C9 (Homo sapiens) (UniProt P11712)
# Test: qHTS Assay for Inhibitors and Substrates of Cytochrome P450 2C9 (AID 883); note: nearly all actives have a fitted effect of over 60% in size; note: potency is the fitted concentration of half-maximal effect; for activity change, negative = inhibition: % is set by controls: 0 for no effect and ±100 for the full control effect
# Conditions: recombinant CYP2C9, luciferin-H luminescence, 60 min; series mostly up to 57.1 µM; activity change, negative = inhibition: at the top concentration
# How it was run: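 Inhibition of CYP2C9 is scored as loss of luminescence, with 57uM sulphaphenazole defining 100% inhibition. Substrate Luciferin-H is used at 100uM, equal to its KM; enzyme at 10nM in 25mM KPO4, 60 min at 37C with NADPH regeneration.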
# Chain of Cytochrome P450 2C9 (Homo sapiens) (P11712 whole entry, looked up): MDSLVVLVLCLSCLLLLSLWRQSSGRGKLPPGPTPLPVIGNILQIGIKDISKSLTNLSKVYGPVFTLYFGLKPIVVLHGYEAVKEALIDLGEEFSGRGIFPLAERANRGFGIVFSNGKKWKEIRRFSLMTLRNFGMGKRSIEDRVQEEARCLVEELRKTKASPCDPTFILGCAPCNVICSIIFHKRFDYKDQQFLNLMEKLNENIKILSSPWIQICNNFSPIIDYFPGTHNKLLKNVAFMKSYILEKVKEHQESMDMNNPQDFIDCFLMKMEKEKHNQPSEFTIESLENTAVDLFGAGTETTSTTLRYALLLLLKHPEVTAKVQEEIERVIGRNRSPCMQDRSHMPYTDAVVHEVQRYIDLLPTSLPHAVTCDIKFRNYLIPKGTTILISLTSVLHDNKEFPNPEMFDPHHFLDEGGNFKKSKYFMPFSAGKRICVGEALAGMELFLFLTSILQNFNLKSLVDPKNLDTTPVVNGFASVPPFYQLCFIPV
Compound,Potency,outcome,"activity change, negative = inhibition"
CC(C)C(=O)c1c(C(C)C)nn2ccccc12,inactive,,
CN(C)CCCN1c2ccccc2CCc2ccccc21,,inactive,
Cc1c(Cl)cccc1Nc1ccccc1C(=O)O,3.16 µM (active),,
O=c1cc(CO)occ1O,,,-0.937%

# Target: Cytochrome P450 3A4 (Homo sapiens) (UniProt P08684)
# Test: qHTS Assay for Inhibitors and Substrates of Cytochrome P450 3A4 (AID 884); note: nearly all actives have a fitted effect of over 50% in size; for activity change, negative = inhibition: % is set by controls: 0 for no effect and ±100 for the full control effect
# Conditions: recombinant CYP3A4, Luciferin-PPXE luminescence; series mostly up to 57.1 µM; activity change, negative = inhibition: at the top concentration
# How it was run: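 20 nM human CYP3A4 with 25 uM Luciferin-PPXE (at KM) in 200 mM KPO4, preincubated 10 min with compound; NADPH regeneration started a 60 min RT reaction. Luciferin detected by luminescence, normalized to 57 uM ketoconazole as full inhibition.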
# Chain of Cytochrome P450 3A4 (Homo sapiens) (P08684 whole entry, looked up): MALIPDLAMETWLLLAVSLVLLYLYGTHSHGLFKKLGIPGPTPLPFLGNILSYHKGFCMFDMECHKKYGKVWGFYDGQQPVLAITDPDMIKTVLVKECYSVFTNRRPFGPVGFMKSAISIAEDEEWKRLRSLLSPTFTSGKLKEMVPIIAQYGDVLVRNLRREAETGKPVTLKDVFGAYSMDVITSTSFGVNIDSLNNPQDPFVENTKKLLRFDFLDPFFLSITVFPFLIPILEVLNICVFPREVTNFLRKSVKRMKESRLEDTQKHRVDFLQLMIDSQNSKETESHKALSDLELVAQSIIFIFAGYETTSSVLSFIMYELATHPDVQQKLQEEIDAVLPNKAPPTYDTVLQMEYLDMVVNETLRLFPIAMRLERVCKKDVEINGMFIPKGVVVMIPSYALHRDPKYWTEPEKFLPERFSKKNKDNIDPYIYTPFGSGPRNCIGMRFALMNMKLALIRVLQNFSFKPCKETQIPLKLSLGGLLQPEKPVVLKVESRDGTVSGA
Compound,"activity change, negative = inhibition",outcome
Cc1ccc(C(C)C)cc2c(C)ccc1-2,-5.79%,
CN(C)CCN(Cc1ccccc1)c1ccccn1,-6.27%,
OC[C@H]1O[C@@H](O[C@@H]2[C@@H](CO)O[C@](O)(CO)[C@H]2O)[C@H](O)[C@@H](O)[C@H]1O,-6.4%,
O=C1NS(=O)(=O)c2ccccc21,0.093%,
CN(C)CCCN1c2ccccc2CCc2ccccc21,-8.68%,inactive
CC(COc1ccccc1)NC(C)C(O)c1ccc(O)cc1 (stereo unspecified),-6.3%,
CN(C)CCOC(C)(c1ccccc1)c1ccccn1 (stereo unspecified),-10.6%,
CC(=O)OCC(=O)[C@@]1(O)CC[C@H]2[C@@H]3CCC4=CC(=O)CC[C@]4(C)[C@H]3C(=O)C[C@@]21C,-6.74%,
O=C(Oc1ccccc1C(=O)O)c1ccccc1O,-12.3%,
O=c1cc[nH]c(=S)[nH]1,-14.3%,
Cc1c(Cl)cccc1Nc1ccccc1C(=O)O,38.9% [at 25.6 µM],
